# Assay outcomes deposited in PubChem by The Scripps Research Institute Molecular Screening Center.
# In the library only some 3.5% were active in any assay of this set; here they are far more common.
# TEAD-YAP block = TEAD-YAP interaction inhibition; HEK-TIYL cells, TEAD-Gal4/YAP UAS-luciferase luminescence; inhibition, % at 9.12 µM; 1.4% of 640,000 active; AID 1259422; in the data active = inhibition above about 32%;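 note: 0% = median of test compound wells and 100% = reference inhibitor wells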
# FBW7 activator = human FBW7 E3 ligase activation, primary screen. Q969H0. AlphaScreen FBW7–phospho-cyclin E peptide binding, activator screen. normalized activity (activation), % at 26.1 µM. 0.13% of 650,000 active. AID 1259310; in the data active = normalized activity above about 1.9%;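 note: purified mutant Fbw7 with reduced substrate affinity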
# GPR151 ag = activates the human receptor GPR151; PathHunter beta-arrestin GPR151 cells, luminescence; 1% of 650,000 active; activation, % at 11.2 µM; Q8TDV0; in the data active = activation above about 4.9%;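 note: 0% = median of compound wells and 100% = cells with positive control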
# MITF primary = human MITF inhibition, primary screen; AlphaScreen MITF homodimerization, bead proximity signal; 0.91% of 650,000 active; inhibition, % at 2.6 µM; O75030; AID 1259374; in the data active = inhibition above about 50%;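 note: 0% = vehicle wells with protein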
# GPR151 confirm = confirmation of human GPR151 activators. activation, % at 11.2 µM. GPR151 PathHunter beta-arrestin cells, luminescence, 90 min; % of EA-reagent control over plate median. 6,700 tested, under 10 active. shares compounds with GPR151 ag;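 active = mean percent activation across replicates above the confirmation screen cutoff of 4.91%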
# GPR119 ag = counter-screen for GPR151 activators: effect on human GPR119; shares compounds with GPR151 ag; 0.3% of 6,700 active; GPR119 PathHunter beta-arrestin cells, luminescence, 90 min; 0 = compound-well median, 100 = enzyme-acceptor control; activation, % at 11.2 µM;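 active = mean percent activation in the counterscreen above 29.09%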;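 note: counterscreen on off-target GPR119 to flag nonselective hits from the GPR151 activator screen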
# Target sequence (Q8TDV5 whole entry, looked up): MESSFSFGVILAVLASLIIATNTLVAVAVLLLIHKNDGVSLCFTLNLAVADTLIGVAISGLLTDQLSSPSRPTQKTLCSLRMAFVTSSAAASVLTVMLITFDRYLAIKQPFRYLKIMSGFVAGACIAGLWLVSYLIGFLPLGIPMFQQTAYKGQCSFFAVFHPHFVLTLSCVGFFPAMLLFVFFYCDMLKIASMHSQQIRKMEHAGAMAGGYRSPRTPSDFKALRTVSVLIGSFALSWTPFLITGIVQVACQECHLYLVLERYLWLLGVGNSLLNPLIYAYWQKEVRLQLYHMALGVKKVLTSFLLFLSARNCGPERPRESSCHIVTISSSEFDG
# The depositor's hits bear a star; . = not tested or not shown; ! = a repeat was not active.
SMILES,TEAD-YAP block,FBW7 activator,GPR151 ag,MITF primary,GPR151 confirm,GPR119 ag
COc1ccccc1N=C1SC(CC(=O)Nc2cccc([N+](=O)[O-])c2)C(=O)N1C (stereo unspecified),-6,0,14*,-3,-1,-7
CNS(=O)(=O)c1cccc(C(=O)OCc2cc(C(=O)OC)c(C)o2)c1,-4,0,1,0,.,.
CCCCC(=O)Nc1ccccc1-c1nnn(CC(=O)Nc2ccccc2)n1,-3,0,1,-5,.,.
CCOc1ccc2nc3sc(C(=O)NC(C)CC)c(N)c3cc2c1 (stereo unspecified),8,0,-1,8,.,.
Cc1nc2sccn2c1-c1csc(Nc2ccccc2)n1,-63,0,-1,-2,.,.
Cc1ccc(S(=O)(=O)N(CC(N)=O)c2cccc([N+](=O)[O-])c2)cc1,-7,0,8.4*,-1,1,-1
O=C(CSC1=NC(=O)C(c2ccccc2)C(=O)N1)c1ccc(Br)cc1 (stereo unspecified),-3,0,-2,-19,.,.
O=C1C(=O)N(CCN2CCOCC2)C(c2ccco2)/C1=C(/O)c1ccc(F)cc1 (stereo unspecified),10,0,6.7*,9,-1,6
Cc1ccc(/C=C/C(=O)NCc2ccc(S(N)(=O)=O)cc2)o1,-6,-1,6.3*,5,0,-4
COC(=O)C1=C(C)N(C)C(C)=C(C(=O)OC)C1c1ccc(F)c(Br)c1,4,0,5.2*,3,0,5
O=C(Nc1ccc(Oc2ccc(Cl)cc2)cc1)C1CCCN1C(=O)OCc1ccccc1 (stereo unspecified),5,0,5.5*,11,-1,4
O=C(NCCc1ccccn1)c1cc(Br)ccc1Cl,-19,0,-1,13,.,.
Cc1c(C(=O)C(=O)N2CCC(C)CC2)c2ccccc2n1C,-8,0,0,2,.,.
COc1ccc(-c2cc(C(=O)N(C)Cc3ccccc3)on2)cc1OC,-10,0,5.9*,-5,0,0
COc1ccccc1/C=N/N=C1/NC(=O)C(CC(=O)Nc2ccc(Cl)cc2)S1 (stereo unspecified),3,0,1,-2,.,.
CC1CCCCN1C(=O)CN1C(=O)NC(C)(c2ccc(Cl)cc2Cl)C1=O (stereo unspecified),-6,1,0,-14,.,.
O=C(NCSC1=NCCS1)c1ccccc1,-10,0,8.2*,1,0,5
O=S(=O)(NCC(c1ccco1)N1CCc2ccccc21)c1ccc(F)cc1 (stereo unspecified),4,0,9.1*,3,-1,-8
NC(=O)c1c(NC(=O)c2ccc(Cl)cc2[N+](=O)[O-])sc2c1CCCCC2,-6,0,1,-2,.,.
O=C1C2C3C=CC(C3)C2C(=O)N1c1ccc(Oc2ccccc2)cc1 (stereo unspecified),-3,0,1,6,.,.
N#CCSc1nc2cc(C(=O)N3CCN(c4ccccc4)CC3)ccc2c(=O)n1C1CCCCC1,-4,0,11*,-11,1,8
COC(=O)c1cnc(NCCCN2CCOCC2)c2ccccc12,-14,1,0,29,.,.
Cc1cc(NCc2ccccc2)nc(-c2ccccc2)n1,-19,0,5.2*,0,0,-10
CC1=C(C(=O)Nc2ccc(Br)cn2)C(c2cccc(Br)c2)C2=C(CCCC2=O)N1 (stereo unspecified),-13,0,2,2,.,.
CC(C)c1c(-c2ccccc2)[n+](=O)c2c(n1[O-])CCCCC2,0,0,5.2*,-6,-1,3
SMILES,TEAD-YAP block,FBW7 activator,GPR151 ag,MITF primary,GPR151 confirm,GPR119 ag
Cc1cccnc1-c1ccc2c(c1)CC(CNC(=O)c1coc3c1C(=O)CCC3)O2 (stereo unspecified),1,0,-1,0,.,.
O=S(=O)(c1cccc(-c2nnc(SCCOc3ccccc3)o2)c1)N1CCOCC1,1,0,6.5*,10,0,9
CC(=O)Nc1cccc(-c2csc(Nc3ccc(C)cc3)n2)c1,-71,0,10*,-6,0,11
O=C(Nc1nc(-c2ccncc2)cs1)c1ccccc1I,-15,0,6.3*,-1,1,11
O=c1cc(-c2ccncc2)[nH][nH]1,4,0,-1,13,.,.
COc1ccc(/C=C/C(=O)Nc2ccc([N+](=O)[O-])cc2OC)cc1Br,3,0,0,6,.,.
Cc1ccc(C(=O)Nc2cccc(C(F)(F)F)c2)o1,-5,0,7.1*,19,1,11
O=C(CSc1nnc(-c2ccccc2O)o1)N1CCc2ccccc21,7,0,6.3*,6,0,1
O=C(NCCn1cc(SCc2ccc(Br)cc2)c2ccccc21)c1ccc(F)cc1,3,0,5.0*,1,0,-5
Clc1ccc(SCCCCn2cncn2)cc1,5,0,9.2*,-4,0,5
Cc1ccc(NC(=O)COC(=O)CNC(=O)c2ccc(C(C)(C)C)cc2)c([N+](=O)[O-])c1,-6,0,0,-5,.,.
CCN(CC)c1nc(NCc2cccc(C(F)(F)F)c2)nc(NCc2ccc3c(c2)OCO3)n1,-6,0,6.4*,7,0,-10
COCCCNC(=O)Cc1cn(C)c2ccccc12,-5,0,0,-8,.,.
CCOC(=O)Cn1nnnc1CN(Cc1cc2ccc(OC)cc2[nH]c1=O)C1CCCC1,-5,0,0,-7,.,.
CC1=C(C(=O)O)N2C(=O)[C@@H](NC(=O)C(N)C3=CCC=CC3)[C@H]2SC1 (stereo partly specified),3,1,8.4*!,2,1,11
COc1cccc(NC(=O)CSc2nc3ccsc3c(=O)n2Cc2ccccn2)c1,-25,0,0,3,.,.
Cc1cnc(Cl)nc1NCc1nc2ccccc2[nH]1,2,0,0,7,.,.
Cc1cc(/C=C(/C#N)c2ccc(Br)cc2)c(C)n1-c1ccc(Cl)cc1,-8,0,-1,16,.,.
CC(C)(C)c1nn2cnnc2n(/N=C/c2ccccc2O)c1=O,1,0,5.9*,10,-1,-6
COc1ccc(Nc2nc3ccc(Cl)cc3n3c(C)nnc23)cc1,3,0,0,-16,.,.
CCN(CC)S(=O)(=O)c1ccc(C(=O)N=c2sc3ccccc3n2CC)cc1,-8,0,1,-8,.,.
C=CCOC(=O)C1C(c2cccc(Br)c2)c2c([nH][nH]c2=O)CC1(C)O (stereo unspecified),-3,0,6.0*,-15,-1,-11
CSc1ccc(CN2CCN(S(=O)(=O)c3ccc4ccccc4c3)CC2)cc1,1,0,1,1,.,.
CN(Cc1ccccc1)C1CCN(Cc2ccccn2)CC1,7,0,4,41,.,.
CS(=O)(=O)Nc1ccc(C(=O)NCCc2ccccc2)cc1,-35,0,5.7*,8,1,5
